PLK1 PBD block = blocks phosphopeptide binding to human PLK1 polo-box domain | P53350 | Plk1 PBD binding of FITC phosphopeptide, fluorescence polarization | Potency, µM, without a hit: max response, negative = inhibition, usual class: inhibitors | 360,000 tested, 2.8% active | AID 720504; note: series mostly up to about 57 µM; nearly all actives have a fitted effect of over 65% in size
VDR inh = inhibitors of human vitamin D receptor; P11473; VDR-SRC2-3 peptide fluorescence polarization, 2 h; Potency, µM, inactives show max response, negative = inhibition, hits mostly inhibitors; 400,000 tested, 0.93% active; AID 504847
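Fluorescence polarization assay measuring small-molecule disruption of VDR binding to the coregulator peptide SRC2-3. Compounds were pin-transferred (23 nl) into the reagent mix and incubated 2 h at room temperature before reading.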
DT40 TDP1 CPT = growth inhibition of DT40 Tdp1-/-;hTDP1 cells with camptothecin (screen for TDP1 inhibitors); chicken DT40 Tdp1-/-;hTDP1 cells + 20 nM CPT, ATP luminescence, 48 h; Potency, µM (titrated, usually from 46.2 µM), inactives show at the top dose activity change, negative = growth inhibition, most hits filed as inhibitors; 420,000 tested, 12% active; AID 686979; note: nearly all actives have a fitted effect of over 55% in size
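Chicken DT40 Tdp1-/- cells complemented with human TDP1, 400 cells/well, exposed to compounds plus 20 nM camptothecin for at least 48 h at 37 C; viability read as ATP content by CellTiter-Glo luminescence.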
DT40 TDP1 no CPT = qHTS for Inhibitors of human tyrosyl-DNA phosphodiesterase 1 (TDP1): qHTS in cells in absence of CPT. DT40 Tdp1-/- hTDP1 cells, no CPT, ATP luminescence, 48 h. Potency, µM (top dose mostly 46.2 µM), for inactives: at the highest dose activity change, negative = growth inhibition, usual class: inhibitors. 420,000 tested, 15% active; note: nearly all actives have a fitted effect of over 55% in size
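Luminescent ATP content (CellTiter-Glo) served as the growth readout. Knockout chicken DT40 cells expressing human TDP1 were exposed to compounds without camptothecin for a minimum 48 hr at 37 °C.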
KAT2A inh = blocks human GCN5L2 histone acetyltransferase | AID 504327 | 390,000 tested, 0.21% active | GCN5L2 HAT assay, ThioGlo1 CoA-SH fluorescence | Potency, µM (highest dose often 58.9 µM), for inactives: at the highest dose activity change, negative = inhibition, actives largely listed as inhibitors | Q92830
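ThioGlo1-coupled HAT assay: 20nM GCN5L2, 70uM acetyl-CoA, 75uM H3(1-25) peptide, pH 7.5. Fluorescence read at 340/540nm at start and after 20 min at room temperature.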
TDP1 inh = blocks human tyrosyl-DNA phosphodiesterase 1 | Q9NUW8 | recombinant TDP1, AlphaScreen DNA substrate cleavage | Potency, µM (titrated, usually from 130 µM), for inactives: at the top dose activity change, negative = inhibition, usual class: inhibitors | 350,000 tested, 0.28% active | AID 485290; note: nearly all actives have a fitted effect of over 40% in size
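Steps: enzyme plus compound, 15 min RT; add biotin/phosphotyrosine-FITC oligonucleotide (15 nM final), react 5 min; add donor/acceptor beads (10 ug/ml final), 10 min; read AlphaScreen. Tdp1 at 1 nM final.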
Numbers without * were called inactive; ? = inconclusive; / = no result shown; [ ] = remark or other dose. Sampled rows, rich in hits. Any-hit rate of the full collection: about 18%. Calls come from the whole dose curve; as a rule, active = well fitted curve in the direction sought with a large enough effect; inconclusive = small, poorly fitted or top-dose-only effect, or another doubt; inactive = no such curve, though single readings can be large; an effect the other way counts as inactive or inconclusive. % is set by controls: 0 for no effect and ±100 for the full control effect; potency is the fitted concentration of half-maximal effect.

SMILES	PLK1 PBD block	VDR inh	DT40 TDP1 CPT	DT40 TDP1 no CPT	KAT2A inh	TDP1 inh
COc1ccc(-n2nc(-c3ccc(C)cc3)c3cnc4cc(F)c(F)cc4c32)cc1	/	-16%	-3%	-15%	-2%	-2%
CCC1COCCS(=O)(=O)N1Cc1cccc(C(F)(F)F)c1 (stereo not drawn)	-10%	8%	?	?	-4%	/
Cc1cc(C)c(C(N)=O)c(Nc2ccc(F)cc2)n1	-4%	11%	5%	-22%	-2%	/
COc1ccc(CN(Cc2ccccc2)C(=O)c2ccccc2O)cc1COc1ccc(NC(C)=O)cc1	/	/	/	/	/	-13%
CC1=C(C(=O)c2ccccc2)C(c2ccc(OC(F)F)cc2)NC(=S)N1 (stereo not drawn)	24µM*	?	?	?	-14%	2%
COc1ccc2nc(/N=C/c3c(C)[nH]n(-c4ccc(C)cc4)c3=O)sc2c1	-14%	-28%	13µM*	?	1%	6%
O=C(Cc1ccc(S(=O)(=O)N2CCOCC2)s1)Nc1ccccc1N1CCCC1	-15%	6%	16µM*	15µM*	-21%	0%[56.1 µM]
COC(=O)c1ccc(CSCc2ccc(C(=O)OC)o2)o1	-29%	-24%	5%	-15%	-15%	/
Cc1ccc(C2=Nc3ccccc3N(CC(=O)NCc3ccc(Cl)cc3)C(=O)C2)cc1C	/	7%	?	15µM*	-1%	3%
COc1ccc(N2CCN(C(CNC(=O)C(=O)NCCc3ccccc3)c3cccnc3)CC2)cc1 (stereo not drawn)	/	2%	15µM*	16µM*	-10%	-3%
O=[N+]([O-])c1ccc(/C=N/Nc2nc(N3CCCCCC3)nc(N3CCCCCC3)n2)o1	-2%	3%	26µM*	?	-9%	5%[56.1 µM]
CN(C)CCCNc1nc2cc(-c3ccsc3)sc2c(=O)n1C	-1%	/	?	?	/	/
CCOC(=O)c1cc(-c2ccc(C)cc2)n(CCC(=O)Nc2nc3c(C)cccc3s2)c1C	/	-9%	?	?	-14%	5%
CCc1nc2c(OCc3cc(Cl)cc(Cl)c3)cccn2c1N(C)C(=O)c1ccc(OC)cc1	-8%	/	18µM*	16µM*	/	/
CCN(CC)c1ccc(/C=N/Nc2ccc(C)cc2)c(O)c1	?	-11%	12µM*	12µM*	-18%	8%
C=Cc1ccc(Cn2c(C)c(CNCc3ccc(SC)cc3)c(C(=O)O)c2C)cc1	/	5%	5%	-3%	1%	5%
Cc1nc2c(C)cccc2cc1C(=O)N/N=C/c1ccc(O)cc1	-7%	-7%	29µM*	?	-8%	4%
O=C(Cn1ncc(Cl)c(Cl)c1=O)c1ccc2c(c1)OCCO2	-12%	-3%	16µM*	23µM*	-9%	-3%
COc1ccc(N2CC(NC(=O)C3CC3)CC2=O)cc1 (stereo not drawn)	/	0%	14%	-12%	-4%	0%
Cc1ccc(C)n1-c1ccc(N(C)C)cc1	-22%	?	?	29µM*	-3%	11%
CCC(C(=O)OCC(=O)c1ccc2c(c1)NC(=O)CO2)c1ccccc1 (stereo not drawn)	-18%	-1%	-18%	21µM*	-5%	-5%
COc1ccc(N=C2SC(C(N)=O)CC(=O)N2CCc2ccc(OC)c(OC)c2)cc1 (stereo not drawn)	-12%	5%	-28%	-13%	1%	-4%
CCOC(=O)c1c(C)[nH]c(C)c1C(=O)COC(=O)/C=C/c1ccco1	-4%	-8%	-11%	-19%	2%	4%
CC(C)CC(N)c1csc(NC(=O)C(c2ccccc2)c2ccccc2)n1 (stereo not drawn)	-18%	/	18µM*	6.5µM*	/	/
COC(=O)c1ccc2nc(-c3cccc(Br)c3)c(Cc3ccccc3OC)n2c1	6%	/	?	21µM*	/	/
SMILES	PLK1 PBD block	VDR inh	DT40 TDP1 CPT	DT40 TDP1 no CPT	KAT2A inh	TDP1 inh
O=C(CN1C(=O)CCSc2ccc(S(=O)(=O)N3CCCC3)cc21)Nc1cccc(Cl)c1	/	11%	23µM*	?	-10%	9%
COc1ccccc1NC(=O)c1cc(S(=O)(=O)N2CCCC2)cn1C	-14%	-13%	-23%	-13%	-9%	/
Fc1ccccc1N1CCN(c2ncnc3c2nc2n3CCCCC2)CC1	/	2%	?	?	-5%	2%
CC(=O)c1cccc(NC(=O)c2sc3nc4n(c(=O)c3c2C)CCCCC4)c1	-7%	-15%	?	23µM*	-8%	2%
COc1cc(CN(C(=O)COc2ccc(Br)cc2)c2ccccn2)cc(OC)c1OC	/	1%	16µM*	16µM*	-15%	-7%
Cc1cc(C)cc(C(=O)C[n+]2cccc(Br)c2)c1	/	/	-11%	-7%	/	/
CCCOCC(O)CC(Cc1ccccc1)C(=O)NN (stereo not drawn)	5%	-9%	-4%	5%	-6%	/
COc1ccc(NC(=O)C(C2CC2)n2c(=O)c(-c3ccccc3)nc3ccccc32)cc1 (stereo not drawn)	6%	/	?	15µM*	/	/
Cc1ccc2c(c1)[nH]c1c(N3CCN(Cc4ccccc4)CC3)ncnc12	3%	-6%	5.8µM*	4.6µM*	6%	3%
CNCC(=O)N[C@@H](CCCN=C(N)N)C(=O)N[C@H](C(=O)N[C@@H](Cc1ccc(O)cc1)C(=O)N[C@H](C(=O)N[C@@H](Cc1cnc[nH]1)C(=O)N1CCC[C@H]1C(=O)N[C@@H](C)C(=O)O)C(C)C)C(C)C	/	/	-10%	7%	/	/
COC(=O)N1CCC[C@@]2(CCN(c3ccccc3)C2)C1	/	?	?	?	4%	/
Cn1c(N)c(C(C[N+](=O)[O-])c2c(F)cccc2Cl)c(=O)n(C)c1=O (stereo not drawn)	-8%	-6%	2.6µM*	2.1µM*	17%	/
Cc1ccc(S(=O)(=O)CCSc2nc(C)cc(C)c2C#N)cc1	1%	8%	?	?	-1%	2%
CC(C)OC(=O)/C(=C\c1cccc2ccccc12)NC(=O)c1ccccc1	0%	3%	?	?	-5%	2%
Cc1ccc(Cl)cc1N1CCN(S(=O)(=O)c2cnc[nH]2)CC1	3%	-10%	21µM*	?	0%	5%
CCCS(=O)(=O)N1CCCC(C(=O)Nc2ccc3c(c2)CCC3)C1 (stereo not drawn)	1%	-8%	?	-14%	-1%	-6%
CC(=O)OC[C@@H]1O[C@H](C/C=N\O[C@@H](C)CN2CCCCc3nc(C)c(C)cc32)C=C[C@@H]1OC(C)=O	/	/	/	/	/	8%[21 µM]
